Shown are actives, neighbours in structure and some others; about 13% of the full set was active somewhere.
USP8 block = blocks human USP8 ubiquitin-rhodamine cleavage; P40818; AID 1645853; inhibition, % at 20 µM; purified USP8, Ub-rhodamine cleavage fluorescence, 30 min; 4.2% of 47,000 active
USP30 inh = human USP30 deubiquitinase inhibition | AID 1645860 | inhibition, % at 25 µM | 5.3% of 47,000 active | purified USP30, Ub-rhodamine cleavage fluorescence
USP10 block = blocks human USP10 ubiquitin-rhodamine cleavage | 1.1% of 47,000 active | AID 1645856 | Q14694 | purified USP10, Ub-rhodamine fluorescence, 60 min | inhibition, % at 20 µM
USP17 block = blocks human USP17 ubiquitin-rhodamine cleavage. A8MUK1. purified USP17, Ub-rhodamine cleavage fluorescence, 3 h. inhibition, % at 50 µM. 6.5% of 47,000 active
Target sequence (A8MUK1 whole entry, looked up): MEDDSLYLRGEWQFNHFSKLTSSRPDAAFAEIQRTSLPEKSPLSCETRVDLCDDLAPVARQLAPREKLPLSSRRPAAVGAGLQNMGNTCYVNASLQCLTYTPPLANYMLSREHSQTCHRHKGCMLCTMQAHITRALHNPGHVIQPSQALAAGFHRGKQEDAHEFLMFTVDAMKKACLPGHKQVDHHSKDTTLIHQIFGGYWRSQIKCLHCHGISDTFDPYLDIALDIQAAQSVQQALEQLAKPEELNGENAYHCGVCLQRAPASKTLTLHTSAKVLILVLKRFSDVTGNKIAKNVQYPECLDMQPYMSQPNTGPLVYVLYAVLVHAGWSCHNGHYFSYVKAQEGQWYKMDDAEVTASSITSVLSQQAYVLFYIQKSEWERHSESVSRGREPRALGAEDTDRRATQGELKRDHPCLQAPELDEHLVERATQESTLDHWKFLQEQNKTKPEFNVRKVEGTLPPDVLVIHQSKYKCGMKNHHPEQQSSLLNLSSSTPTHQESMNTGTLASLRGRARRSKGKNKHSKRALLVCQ
USP28 block = human USP28 deubiquitinase inhibition; Q96RU2; purified USP28, Ub-rhodamine cleavage fluorescence, 30 min; inhibition, % at 25 µM; 3% of 47,000 active; AID 1645857
USP7 block = human USP7 deubiquitinase inhibition | Q93009 | purified USP7, Ub-rhodamine cleavage fluorescence | inhibition, % at 20 µM | 0.3% of 47,000 active
Of the large screens only hits and unclear results are named; the others gave an inactive call. No stated cut-off is given here; in the data, active means inhibition above about 30%; inactive means the rest.

CCc1ccc(NC(=O)COC(=O)c2n[nH]c3ccccc23)cc1	USP17 block 71, USP28 block 43
COC(=S)NC(=O)/C=C/c1ccccc1	USP30 inh 32.4
Cc1ccc(NC(=O)CSc2nnc(-c3n[nH]c4c3CCC4)n2N)cc1C	USP10 block 36
Cc1c(C(=O)N2CCOCC2)cnn1-c1cc(-c2nc(C(C)C)no2)ccn1	none
Cc1noc(C)c1CC(=O)Nc1cccn2nc(C3CC3)nc12	none
Cc1cc(C)c(NC(=O)CCc2c(C)nc3nc[nH]n3c2=O)c(C)c1	none (no result: USP30 inh, USP28 block)
O=C(Nc1nc2c(s1)CCCC2)c1cn(-c2ccccc2)nc1-c1ccccc1	none
CC(C)=CCC/C(C)=C/CC/C(C)=C/COc1c(O)cc(C=O)c(C=O)c1O	USP8 block 70.8, USP30 inh 43.8, USP10 block 77.6, USP17 block 80.5, USP28 block 81.1, USP7 block 92.7
Fc1ccc(OCc2cc(-c3ccccc3)no2)cc1	none
COc1cc2c(cc1OC)CN(C(=O)C(NC(=O)c1ccccc1)C(C)C)CC2 (centres undefined)	USP8 block 53
CCC(=O)Nc1nc2ccc(CC(=O)NC3CCN(Cc4ccccc4)CC3)cc2s1	none
COc1ccc(S(=O)(=O)N2CCN(C(=O)c3cccnc3)CC2)cc1	none
COc1ccc(S(=O)(=O)NCCSc2ccccc2)cc1Br	USP30 inh 36.7
Cc1noc(C2CN(C(=O)c3ccc(C)o3)Cc3ccnn3C2)n1 (centres undefined)	none
COc1ccccc1N1CCN(C(=O)c2snc(-c3ccccn3)c2N)CC1	none
Cc1ccccc1CNC(=O)CN1C(=O)C2CCCN2C(=O)c2cccc(C)c21 (centres undefined)	USP30 inh 37
O=C(CSc1nccn1Cc1ccccc1)c1c[nH]c2ccccc12	none
Cc1cc(C2CN(C(=O)Cn3nnc4ccccc43)CCO2)ccn1 (centres undefined)	none
COc1cccc(Cn2c(=O)c3cnc(-c4ccncc4)nc3n(C)c2=O)c1	none
COC(=O)c1ccn(-c2nc(-c3cccc(OC)c3)cc(C(F)(F)F)n2)n1	none
O=C(Nc1nc2c(s1)CCC2)c1cccc(N2CCNC2=O)c1	USP17 block 42.4, USP28 block 30.7
CCC(=O)Nc1c(C)noc1/C=C\c1ccc(S(=O)(=O)Nc2ccccc2CC)cc1	none
COc1ccc(-c2noc(-c3ccc(N4CCC5(CC4)OCCO5)nn3)n2)cc1	USP17 block 45
O=C(Nc1ccc2sccc2c1)c1ccc2ncsc2c1	none
Cc1cc2c3c([nH]c2cc1S(=O)(=O)Nc1c(C)cccc1C)CCCC3=O	none
COc1ccc2c(C)c(CC(=O)N[C@H](CSCc3ccccc3)C(=O)O)c(=O)oc2c1C	none
O=S(=O)(c1cccc(Cl)c1)N1CCN(c2cnn3cnnc3c2)CC1	USP17 block 43.3
COc1ccccc1OCC(=O)Nc1ccc(S(=O)(=O)Nc2cc(C)cc(C)c2)cc1	none
c1cncc(-c2nc(Nc3ccc4c(c3)OCCCO4)c3ccccc3n2)c1	USP17 block 40.1
Cc1nc(NCC2CCN(C(=O)CCN)CC2)c2cc(Cl)ccc2n1	none
O=C(Cc1cccc2ccccc12)N1CCC(Cc2ccccc2)CC1	USP30 inh 44
CCN1CC[C@@]2(C(=O)Nc3ccccc3)CCN(C(=O)c3ccccc3)CC[C@@H]12	none
O=C(O)C1C(C(=O)Nc2ccccc2)C2(c3ccccc3)C(=O)C1(c1ccccc1)C(c1ccccc1)=C2c1ccccc1 (centres undefined)	USP8 block 51, USP30 inh 82, USP10 block 69, USP17 block 94, USP28 block 86, USP7 block 66
Cn1c(C(=O)NCc2ccccn2)cc2c(=O)[nH]c3ccccc3c21	USP8 block 87, USP17 block 80, USP28 block 38
Cc1nccc(N2CCC(c3c(C(=O)N(C)C)sc4nccnc34)CC2)n1	USP30 inh 30.4
COc1ccccc1C(=O)N1CCN(c2nc(-c3ccccc3)no2)CC1	none
CC1CCN(c2ccc3nnc(CCC(=O)NCCN4CCOCC4)n3n2)CC1	none
CC(=O)Nc1c2sscc-2[nH]c1=O	USP30 inh 70.5
O=C(NC1CCCC1)c1ccc(-c2ccc(S(=O)(=O)NCc3ccccc3)cc2)cc1	USP8 block 45.0, USP30 inh 41.0
O=S(=O)(c1cccc2cccnc12)N1CCCC1c1ccc(F)cc1 (centres undefined)	none
Cc1cc2nc(Oc3cccc(Cl)c3)c3ccccc3n2n1	USP17 block 62
CC1(C)OC(=O)[C@@]2(C)N[C@]1(C)C[C@@H]2C(=O)Nc1ccccc1	none
CCc1cccc(NC(=O)Cn2c(=O)nc(N3CCCCC3)c3ccccc32)c1	USP17 block 42.9
CC1CCN(c2nnc(-c3nc(C4CC4)no3)c3ccccc23)CC1	USP30 inh 57
COc1ccc(-c2ccc(CCC(=O)Nc3c(C)cccc3C)o2)cc1	USP30 inh 44.5
COc1ccccc1-c1nc(-c2cn(Cc3ccc(C)cc3)nn2)no1	USP30 inh 30.2
COc1ccccc1N(Cc1ccccc1)S(=O)(=O)c1cccc(C(=O)Nc2ncc(C)s2)c1	none
Cc1ccc(C(=O)O)cc1NC(=O)C(Sc1cccc(NC(=O)c2ccccc2C)c1)c1ccccc1 (centres undefined)	USP30 inh 78.4, USP10 block 37.4, USP17 block 91.7, USP28 block 54.8
O=C(Nc1ccccc1)/C(=C/c1ccco1)n1nnnc1-c1ccccc1	none
O=C(Nc1ccc(Oc2ccccc2)cc1)C1C2C=CC3(O2)C1C(=O)N(C1CC1)C3C(=O)NC1CCCCC1 (centres undefined)	none
CCCCCCCCCC(CCCCCCCCCC(=O)O)O[C@H]1O[C@@H](COC(C)=O)[C@H](O)[C@@H](O)[C@H]1OC(=O)CC(=O)O (some centres undefined)	USP30 inh 53, USP10 block 68, USP17 block 42, USP28 block 41
Cc1sc(NC(=O)C2CCCCC2)nc1-c1ccccc1	none
COc1ccc(S(=O)(=O)N2CCOC3(COc4ccccc4N(C)C3)C2)cc1 (centres undefined)	none
Cc1ccc(NC(=O)c2ccccc2)c(=O)n1CC(=O)N1CCCC1	none
O=C1NC2(CCc3ccccc31)CCN(Cc1ccc3nccnc3c1)C2 (centres undefined)	none
CCOC(=O)c1cnn(-c2ccc(C(=O)Nc3ccc(C)c(Cl)c3)cc2)c1N	USP17 block 62
Cc1ccc(S(=O)(=O)N2CCN3C(=O)[C@@H](Cc4ccccc4)N(C)C(=O)[C@@H]3C2)cc1	USP30 inh 30.6
CCn1c(SCC(=O)N2CCc3ccccc32)nnc1-c1ccc(C)c(Cl)c1	USP17 block 33
Cc1ccccc1NC(=O)Cn1cc(-c2nc(C3CC3)no2)ccc1=O	USP30 inh 70
CCN(CC)S(=O)(=O)c1cccc(C(=O)c2c(-c3ccc(OC)cc3OC)cc3ccccn23)c1	none (no result: USP17 block)
COc1ccc(Cn2ccc3nc(N4CCCCC4)ncc3c2=O)cc1	USP17 block 71.1
COc1ccc(NC(=O)CN2C(=O)c3ccccc3Sc3ccc(C(=O)N4CCCC4)cc32)c(OC)c1	USP30 inh 48.6, USP17 block 54.6
O=C(O)c1ccccc1C(=O)Nc1ccc(SC(C(=O)Nc2ccccc2)c2ccccc2)cc1 (centres undefined)	USP17 block 63.1
O=C(NCCN1CCCCC1)c1[nH]nc2c1COc1ccccc1-2	none
CC1CCN(c2ccc3nnc(CCC(=O)N4CCCC4)n3n2)CC1	none
